Consider 98 compounds from PubChem BioAssay AID588350 (The Scripps Research Institute Molecular Screening Center, 2011).

The whole screen tested about 1,900 compounds, of which about 1,200 (63%) were called active. The set was probably picked from earlier hits. A selection follows. Values without a mark were called inactive.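 Rule for the calls: active = mean activation above the mean of solvent-only control wells plus 3 SD (cut at about 22% in these data); inactive = the rest.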

This assay can be described thus: frataxin GAA30 reporter activation – cell-based, luminescence, HEK293, lucGAA30, triplicate, counter-screen for GAA850 frataxin promoter activator project, confirmation (AID 588350).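 Note: counterscreen of GAA850 promoter hits where activity marks nonselective or luminescence artifacts.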 The settings on record: HEK293 lucGAA30 FXN promoter luciferase, 24 h; at 6 µM; stronger effect = higher value; DMSO = 0%, 5 µM ipriflavone = 100%. (In general: A counterscreen serves to expose hits that act by an unwanted route or on another target.)
Regarding `O=C(NCc1ccco1)c1ccc(Cn2c(=O)c3sccc3n(Cc3ccc(F)cc3)c2=O)cc1`, the activation is 24.6% (active). To `CCCCNC(=O)N(O)C1N(/N=C/c2ccccc2O)C(=S)SC1(C)C` (stereo not drawn) belongs 26.7% (active); to `CC(C)(C)C(=O)c1cnc(Nc2ccccc2)s1`, 126% (active).

As to `COc1ccc(-c2csc(Cc3nc(O)cs3)n2)cc1`, the activation was -53.3%. With `COc1ccc(-c2nnc(SCC(=O)c3cccs3)o2)c(OC)c1`, the activation is 88.6% (active). Take `N#Cc1c(N)nc2c3c(sc(=N)c2c1N)NC(=O)CC3c1ccccc1Cl` (stereo not drawn): the activation is 25.4% (active). To `O=C(N/N=C/C=C/c1ccco1)c1cccs1` belongs 82.6% (active); to `CN(C(=O)c1cc2c(=O)n3ccccc3nc2s1)C1CCCCC1`, 116% (active); to `CNc1nc(Nc2ccc(C)c(Cl)c2)nc(N)c1[N+](=O)[O-]`, 159% (active). To `O=C1[C@H]2[C@@H](c3ccc(F)cc3)N3C(=O)N(c4ccc(C(F)(F)F)cc4)C(=O)[C@@]3(Cc3ccccc3)[C@H]2C(=O)N1C1CCCCC1` belongs 26.3% (active); to `CCOC(=O)c1cc2c(=O)n3ccccc3nc2n(CC(C)C)c1=NC(=O)c1c(-c2c(F)cccc2Cl)noc1C`, -0.82%; to `Cc1ccc(C(=O)NNc2ncnc3ccccc23)cc1`, 79.1% (active). To `CC1(Cc2cccc(C#N)c2)C(=O)Nc2ccc(-c3cccc(C(F)(F)F)c3)cc21` (stereo not drawn) belongs 10.6%. With `CN(C)S(=O)(=O)c1ccc2oc(SCC(=O)Nc3ccccc3F)nc2c1`, the activation is 127% (active). To `CC1(C(=O)N/N=C/c2cc3c(cc2Br)OCO3)CC1(Br)Br` (stereo not drawn) belongs 30.7% (active); to `O=c1oc2ccccc2cc1-c1csc(Nc2ccc(O)cc2)n1`, 148% (active).

As to `CCC1(CC)Cc2ccccc2-c2nc(CCl)[nH]c(=O)c21`, the activation was -4.18%. To `O=C(Nc1nnc(S(=O)(=O)N2CCCCCC2)s1)c1cccc(Br)c1` belongs 31.3% (active); to `Cc1cc(OCc2cc(C(=O)NCc3cc(C(C)C)no3)no2)cc(C)c1Cl`, 110% (active). To `C[C@@]12C(=O)N(c3cccc(Br)c3)C(=O)N1[C@H](c1ccc(Cl)cc1)[C@@H]1C(=O)N(C3CCCCC3)C(=O)[C@@H]12` belongs 0.25%; to `Cn1c(CCN2CCCCCC2)nc2cc(NC(=O)Nc3ccccc3)ccc21`, 122% (active). To `CN(C)C(=S)N=c1ssc(=S)n1Cc1ccco1` belongs 12.5%; to `CN(C)[C@@H]1C(=O)C(C(N)=O)=C(O)[C@@]2(O)C(=O)C3=C(O)c4c(O)ccc(Cl)c4[C@@H](O)[C@H]3C[C@@H]12`, 25.7% (active). Consider `Cc1cc(C)n2nc(CNS(=O)(=O)c3c(F)c(F)c(F)c(F)c3F)nc2n1`, for which the activation is 21.4%. To `CSc1nc(N)c(C#N)c(-c2ccccc2Cl)c1C#N` belongs 25.8% (active); to `COc1cccc(Nc2nc(N)c([N+](=O)[O-])c(NCc3ccco3)n2)c1`, 42% (active); to `CC(C)(C)N1C(=O)[C@H]2[C@@H](c3ccc(Br)cc3)N3C(=O)N(c4cccc(Cl)c4)C(=O)[C@@]3(C)[C@H]2C1=O`, 20.4%. To `O=[N+]([O-])c1ccc(C=Nc2ccc(Cl)cc2Cl)s1` belongs -6.04%; to `COc1ccc(/C=C/C(=O)Nc2ccc(C34CC5CC(CC(O)(C5)C3)C4)cc2)cc1OC`, 64.1% (active). To `COCCn1c(=NC(=O)c2ccccc2[N+](=O)[O-])sc2cc(S(C)(=O)=O)ccc21` belongs 51.5% (active); to `N#CC1=C(SCc2ccc(C#N)cc2)N=C(N)C(c2nc(-c3ccccc3)cs2)C12CCCCC2` (stereo not drawn), 2.61%; to `CC(C)c1ccc(NS(=O)(=O)c2cn(C)c(=O)n(C)c2=O)cc1`, 13.1%.

Turning to `Fc1ccc2nc(N3CCCCC3)sc2c1`, the activation was 95.9% (active). As to `CCC(=O)NC(=Nc1nc2ccccc2s1)NC(=O)CC`, the activation is 129% (active).

For `Cc1noc(C)c1-c1ccc2ncnc(NC(C)c3ccco3)c2c1` (stereo not drawn), the activation is 40.9% (active). To `N#CCSc1nc2ccccc2c(=O)n1-c1ccccc1` belongs 16.1%.

Consider `O=C(NCCCn1ccnc1)c1cc(-c2ccccc2)on1`, for which the activation is 204% (active). To `COc1cc(/C=N/Nc2nc3ccccc3s2)ccc1O` belongs 124% (active); to `CC(Sc1nc2c([nH]c3ccccc32)c(=O)n1C)c1ccccc1` (stereo not drawn), 22.8% (active). To `CCCCCOc1ccc(CSC2=NCCN2)cc1[N+](=O)[O-]` belongs 79.1% (active).

`Oc1ccccc1-c1cc(-c2ccc(Cl)cc2)n[nH]1`: the activation was 124% (active). `CC(C)c1cc(C(=O)N/N=C/C(Br)=C/c2ccccc2)n[nH]1`: the activation is -1.66%. To `Cc1ccc(-c2nc3ccccc3[nH]c2=O)cc1` belongs 101% (active); to `Fc1ccccc1/C=N/Nc1cc(N2CCCCC2)ncn1`, 118% (active); to `COc1ccccc1C1=Nc2cccc3cccc(c23)N1`, 15.9%.

As for `O=C(Nc1ccc2c(c1)OCCO2)c1cnccn1`, the activation was 87.7% (active). As to `O=C(NC1CCCC1)c1cc(-c2ccccc2)on1`, the activation was 161% (active). To `CN(C)CCNC(=O)c1ccc(Cl)c2cc3ccccc3nc12` belongs -3.95%; to `Cc1nnc(Sc2nc3c(c(=O)[nH]c(=O)n3C)n2Cc2ccccc2)s1`, 12.3%. To `O=C(CC1NCCc2ccccc21)Nc1cccc(Cl)c1` (stereo not drawn) belongs 69% (active). To `CC(C)CCC(C)NC(=O)c1ccc2nccnc2c1` (stereo not drawn) belongs 77% (active); to `O=C(CN(c1cc(C(F)(F)F)ccc1Cl)S(=O)(=O)c1ccccc1)NCc1cccnc1`, 20.5%. In the case of `Cc1cc(=O)oc(C)c1C(=O)NCc1ccc(F)cc1`, the activation was 14.5%. To `COc1ccc(C2Nc3ccccc3C(=O)N2c2ccc(Cl)cc2)cc1Cn1cc([N+](=O)[O-])cn1` (stereo not drawn) belongs 92.3% (active); to `O=c1[nH]cnc2c1c(-c1ccccc1)cn2-c1ccc(F)cc1`, 11.4%; to `COC(=O)c1ccc(CSc2nc3ccccc3c(=O)n2-c2cccc(OC)c2)o1`, 19.9%. To `O=C(COc1ccc(Cl)cc1Cl)NCCCNC(=O)c1cnccn1` belongs 11.8%; to `Cc1c(-c2ccccc2)nc(N)c(C#N)c1-c1cccs1`, 23.3% (active). To `O=C1N=C(N2CCCC2)S/C1=C\c1cccc(Br)c1` belongs 60.8% (active); to `CCCCn1c(SCC(=O)NCCc2ccc(OC)c(OC)c2)nc2c1c(=O)n(C)c(=O)n2C`, 26.9% (active); to `CCc1ccc(N(C(=O)c2csnn2)C(C(=O)NC2CCCCC2)c2ccncc2)cc1` (stereo not drawn), 26.5% (active). Take `CCCNC(=O)c1c(Cl)cnn1-c1ccc(C)cc1`: the activation was 108% (active). As to `COC(=O)[C@@]1(C)[C@H]2C(=O)N(Cc3ccccc3)C(=O)[C@H]2[C@H]2CN=C(SCC3CC3)N21`, the activation is 29.2% (active).

Regarding `COc1ccc(NC(=O)CSc2nc(SC)ns2)c(OC)c1`, the activation was 119% (active). For the compound `c1ccc(-c2cc(-c3ccccc3)[nH]n2)cc1`, the activation was 129% (active). To `CCOc1ccc(Nc2oc(Cc3ccccc3)nc2C#N)cc1` belongs 58.9% (active); to `COc1ccc(-c2csc(Nc3ccc(O)cc3)n2)cc1`, 107% (active). As for `CN1C(=O)/C(=C\c2cc(Br)cs2)c2ccccc21`, the activation is 102% (active). To `CC1(C(=O)NCc2cccc3ccccc23)CCN1Cc1ccc(-c2ccccc2)o1` (stereo not drawn) belongs 24.2% (active); to `Cn1c(=O)n(C)c2cc(S(=O)(=O)N3CCCc4ccccc43)ccc21`, 1.6%. `Cc1nc(-c2ccc(F)cc2)c(CC(=O)Nc2cc(S(=O)(=O)N3CCCCC3)ccc2C)s1`: the activation was 16.7%.

Turning to `COc1cc(C#Cc2ccc3cc(CCCO)oc(=O)c3c2)cc(OC)c1`, the activation is 7.14%. To `CCOC(=O)c1cc2cc(C)ccc2[nH]1` belongs 74.2% (active). To `COc1ccc(Cl)cc1NC(=O)CN(C)C(=O)CCCc1c[nH]c2ccccc12` belongs 16.9%. To `Cc1cc(C)nc(S/C=C/C(=O)c2ccccc2)n1` belongs -58.6%; to `CC(C)(C)c1ccc(C(=O)NCc2ccco2)cc1`, 102% (active); to `O=C1[C@H]2[C@@H](c3ccc(Cl)cc3)N3C(=O)N(c4cccc(F)c4)C(=O)[C@@]3(Cc3ccccc3)[C@H]2C(=O)N1C1CCCCC1`, 16.9%. Regarding `Nc1ccc(C(=O)Nc2ccccc2N)cc1`, the activation was 54.8% (active). To `CC1CCc2sc3nc(N4CCN(CCO)CC4)n4ncnc4c3c2C1` (stereo not drawn) belongs 61.1% (active); to `C=C1c2c(Cl)ccc(O)c2C(O)=C2C(=O)[C@]3(O)C(O)=C(C(N)=O)C(=O)[C@@H](N(C)C)[C@@H]3[C@@H](O)C12` (stereo partly drawn), 18.7%; to `CC[C@]1(C(=O)OC)[C@H]2C(=O)N(Cc3ccccc3)C(=O)[C@H]2[C@H]2CN=C(SCc3ccc(C#N)cc3)N21`, 23.6% (active). To `Cc1ccc(-n2c(C)cc(/C=C(\C#N)C(=O)NCC3CCCO3)c2C)cc1` (stereo not drawn) belongs 110% (active); to `Cc1ccccc1Nc1c([N+](=O)[O-])ccc2nonc12`, 29.2% (active); to `COc1ccc2[nH]c(=O)c(CN(Cc3nnnn3CCc3ccccc3)CC3CCCO3)cc2c1` (stereo not drawn), -9.61%. To `Cc1ccc(NC(=O)c2sc3nc(N)c(C#N)cc3c2N)cc1` belongs 61.2% (active); to `COc1ccc(-n2cc(-c3ccccc3)c3c(=S)nc[nH]c32)cc1`, 15.8%; to `Cc1ccc(C2Nc3cccc4cccc(c34)N2)cc1`, 24.8% (active).

For the compound `CC[C@@]12C(=O)N(c3ccccc3)C(=O)N1[C@H](c1ccc(Br)cc1)[C@@H]1C(=O)N(C(C)(C)C)C(=O)[C@@H]12`, the activation was 21.7%. To `CC[C@]1(C(=O)OC)[C@H]2C(=O)N(Cc3ccccc3)C(=O)[C@H]2[C@H]2CN=C(SCc3ccccc3)N21` belongs 15.5%; to `CCCCc1ccc(NC(=S)N2CCCC(CO)C2)cc1` (stereo not drawn), 102% (active). To `Cc1ccc(-c2c3c(=O)n(C)c(=O)n(C)c3cn2-n2cnnc2)cc1` belongs -0.74%; to `O=C(CSc1cccc2cccnc12)N/N=C/c1cccnc1`, -15.3%. To `CCN(C[C@H]1N[C@@](CC)(C(=O)OC)[C@H]2C(=O)N(Cc3ccccc3)C(=O)[C@@H]12)S(=O)(=O)c1ccc(C(F)(F)F)cc1` belongs 22.6% (active).

Turning to `COc1ccccc1N1CCN(C(=O)c2cc(-c3ccc(Br)cc3)on2)CC1`, the activation is -9.05%. To `COc1ccc(N(CCC#N)S(=O)(=O)c2ccc(Cl)cc2)cc1` belongs 11.8%.

In the case of `CCOc1ccc(N2C(=O)CC(N(CCc3ccc(OC)c(OC)c3)C(=S)Nc3ccccc3)C2=O)cc1` (stereo not drawn), the activation is -9.82%.

For `Cc1ccc2cc(/C=N/Nc3ccc(C(=O)O)cc3)c(Cl)nc2c1`, the activation is 109% (active).

Consider `Cc1cc(C(=O)N/N=C\C(Br)=C\c2ccccc2)c(C)o1`, for which the activation was 58.9% (active).
